Dicer inh: inhibitors of Dicer pre-microRNA processing, primary screen, biochemical, cat-ELCCA, chemiluminescence; Endoribonuclease Dicer (Homo sapiens), Q9UPY3; cat-ELCCA pre-miR-21 Dicer processing; stronger effect = higher value; z-score at 25 µM; 47,000 compounds, 6% hits; AID 1347074, 2019; in the data active means z-score above about 3, passing the limit was not always enough;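 further: plate controls were vehicle for no effect and no enzyme for full effect; higher signal means more uncleaved substrate so more Dicer inhibition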
Target sequence (Q9UPY3 whole entry, looked up): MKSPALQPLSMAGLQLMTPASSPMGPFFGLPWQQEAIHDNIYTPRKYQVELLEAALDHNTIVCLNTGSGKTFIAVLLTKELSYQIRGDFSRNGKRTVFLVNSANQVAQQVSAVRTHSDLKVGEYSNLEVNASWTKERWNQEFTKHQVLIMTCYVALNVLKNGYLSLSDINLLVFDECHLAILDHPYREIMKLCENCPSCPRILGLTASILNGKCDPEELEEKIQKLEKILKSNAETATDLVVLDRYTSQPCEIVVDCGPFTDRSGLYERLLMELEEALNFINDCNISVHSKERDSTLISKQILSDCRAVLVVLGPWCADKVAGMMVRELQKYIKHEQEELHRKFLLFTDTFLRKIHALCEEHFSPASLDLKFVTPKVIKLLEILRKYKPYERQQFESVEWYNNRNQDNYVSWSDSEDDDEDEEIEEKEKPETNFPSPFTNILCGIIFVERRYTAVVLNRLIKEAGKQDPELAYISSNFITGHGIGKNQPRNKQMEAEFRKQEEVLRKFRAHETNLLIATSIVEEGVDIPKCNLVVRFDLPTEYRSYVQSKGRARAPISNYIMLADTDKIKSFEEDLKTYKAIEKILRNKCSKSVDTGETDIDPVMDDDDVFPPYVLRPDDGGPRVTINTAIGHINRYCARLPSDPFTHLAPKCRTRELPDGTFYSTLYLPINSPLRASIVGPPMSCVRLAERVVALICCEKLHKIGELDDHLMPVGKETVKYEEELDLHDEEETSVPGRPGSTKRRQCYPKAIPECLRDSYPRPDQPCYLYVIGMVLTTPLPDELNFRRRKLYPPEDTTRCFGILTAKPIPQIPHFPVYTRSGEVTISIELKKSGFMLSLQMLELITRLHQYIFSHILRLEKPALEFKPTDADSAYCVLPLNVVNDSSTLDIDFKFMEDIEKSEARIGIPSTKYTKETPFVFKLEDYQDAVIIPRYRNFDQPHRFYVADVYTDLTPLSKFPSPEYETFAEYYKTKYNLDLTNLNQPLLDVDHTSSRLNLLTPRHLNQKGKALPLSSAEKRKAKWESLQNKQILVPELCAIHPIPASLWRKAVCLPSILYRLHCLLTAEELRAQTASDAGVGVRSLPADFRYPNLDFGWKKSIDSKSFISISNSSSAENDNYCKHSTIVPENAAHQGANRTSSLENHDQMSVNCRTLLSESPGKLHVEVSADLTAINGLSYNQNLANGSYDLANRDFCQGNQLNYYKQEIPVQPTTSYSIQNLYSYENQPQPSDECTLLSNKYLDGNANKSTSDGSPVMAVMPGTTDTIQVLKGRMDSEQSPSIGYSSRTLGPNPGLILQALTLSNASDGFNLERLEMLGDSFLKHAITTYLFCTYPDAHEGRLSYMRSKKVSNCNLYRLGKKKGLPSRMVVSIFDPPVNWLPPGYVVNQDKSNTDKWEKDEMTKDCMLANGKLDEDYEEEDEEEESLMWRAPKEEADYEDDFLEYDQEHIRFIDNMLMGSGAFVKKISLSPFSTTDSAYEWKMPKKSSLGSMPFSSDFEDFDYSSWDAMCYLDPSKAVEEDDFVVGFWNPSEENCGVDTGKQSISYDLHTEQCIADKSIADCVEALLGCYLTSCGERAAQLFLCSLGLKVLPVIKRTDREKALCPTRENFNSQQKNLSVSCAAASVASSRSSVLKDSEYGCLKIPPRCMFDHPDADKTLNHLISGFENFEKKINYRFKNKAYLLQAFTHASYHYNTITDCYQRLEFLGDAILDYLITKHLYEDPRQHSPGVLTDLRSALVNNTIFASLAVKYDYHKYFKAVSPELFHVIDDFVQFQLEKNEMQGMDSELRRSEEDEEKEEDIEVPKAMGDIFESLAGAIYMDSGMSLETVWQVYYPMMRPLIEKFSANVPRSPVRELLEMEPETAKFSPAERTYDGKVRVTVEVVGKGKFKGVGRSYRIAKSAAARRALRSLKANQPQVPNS
An asterisk follows results filed as active. The sample as a whole holds a higher share of hits than the screen did.

What do the screens show for `Cn1cc(C2CC(=O)N(c3ccc(O)cc3)C2=O)c2ccccc21` (stereo not drawn)?
Dicer inh: 1.95

What do the screens show for `CC1CN(CCO)Cc2ccc(Cl)cc21` (stereo not drawn)?
Dicer inh: 3.25*

Results for CCCCn1c(=O)c(CC)c(O)c2ccccc21 ?
Dicer inh: -0.37

What do the screens show for `Cc1cccc(C2N3CC4(C)CN2CC(C)(C3)C4)c1` (stereo not drawn)?
Dicer inh: -0.26

How did COc1ccc(OCc2nn3c(-c4ccccc4)nnc3s2)cc1 do in these assays?
Dicer inh: -1.13

Results for COc1cccc(=O)c2c(C)n(-c3ccc(C(=O)O)cc3)c(C)c12 ?
Dicer inh: 2.09

Results for CC(Sc1nc2ncnc(N)c2[nH]1)C(=O)O (stereo not drawn) ?
Dicer inh: -0.55

How did COC(=O)C(C)Oc1ccc2c(=O)c(Oc3ccc(OC)cc3)coc2c1 (stereo not drawn) do in these assays?
Dicer inh: 0.01

What do the screens show for `CCOC(=O)c1c(C)n(-c2ccccc2)c2ccc(OC(=O)c3ccc(C)cc3)cc12`?
Dicer inh: -0.83

What do the screens show for `O=C(Oc1ccc2occ([N+](=O)[O-])c2c1)c1ccc(C(F)(F)F)cc1`?
Dicer inh: 4.68*

How did COc1ccc(NC(=O)COCC(=O)O)c(N2CCOCC2)n1 do in these assays?
Dicer inh: 0.8

How did O=C(Nc1ncccn1)c1c(O)c2ccccc2[nH]c1=O do in these assays?
Dicer inh: 0.22

What do the screens show for `Cn1sc(=O)c2cc(S(=O)(=O)Oc3ccc(C(C)(C)C)cc3)ccc21`?
Dicer inh: -0.36

How did Cn1c(=O)n(Cc2ccccc2Br)c2ccccc21 do in these assays?
Dicer inh: 2.54

Results for O=C(c1ccccc1)C(Sc1ccc(Cl)cc1)c1ccccc1 (stereo not drawn) ?
Dicer inh: -1.22

Results for Cc1cc(C)nc(NS(=O)(=O)c2ccc(Nc3nc(-c4cccnc4)cs3)cc2)n1 ?
Dicer inh: -0.72

What do the screens show for `Cc1csc2c(=O)sc(NC(=O)c3ccco3)nc12`?
Dicer inh: 0.15

How did COc1ccc(NN=C(C#N)C#N)c([N+](=O)[O-])c1 do in these assays?
Dicer inh: 0.81

How did COc1ccc(Oc2coc3cc(OC(C)C(=O)OC4CCCCC4)ccc3c2=O)cc1 (stereo not drawn) do in these assays?
Dicer inh: -0.49

How did COc1ccccc1OCCn1c(C(F)(F)F)nc2ccccc21 do in these assays?
Dicer inh: -0.81

What do the screens show for `C#CCSc1nc(-c2cccs2)cc(C(F)(F)F)c1C#N`?
Dicer inh: 0.26

How did CCCCCc1ccc(NC(=O)NNc2ccc(F)c(Cl)c2)cc1 do in these assays?
Dicer inh: -0.82

Results for O=c1cc(-c2cc(Br)cc3c2OCOC3)oc2ccccc12 ?
Dicer inh: 3.49*

How did CCCCCOC(=O)C1=C(C)NC2=C(C(=O)CC(C)(C)C2)C1c1ccc(OC)c(OC)c1 (stereo not drawn) do in these assays?
Dicer inh: -0.19

What do the screens show for `Nc1nc(-c2ccncc2)nc2sc3c(c12)CCCCC3`?
Dicer inh: 4.1*

What do the screens show for `CC(=O)NC1=NN(C(C)=O)C(c2ccc(Cl)cc2)S1` (stereo not drawn)?
Dicer inh: 0.66

How did CCOc1ccc2nc(NC(=O)c3cccs3)sc2c1 do in these assays?
Dicer inh: 3.99*

Results for O=c1c(Cc2ccccc2)c(O)c2cccc3c2n1CCC3 ?
Dicer inh: -1.03

What do the screens show for `CC(=O)Nc1cc(C)c(Br)cc1[N+](=O)[O-]`?
Dicer inh: 0.37

How did CC(=O)OCC12COC(c3ccccc3OC(C)=O)C(C(C)=CC1C)C2C (stereo not drawn) do in these assays?
Dicer inh: 1.9

Results for C(=N\Nc1nc2ccccc2s1)/c1ccco1 ?
Dicer inh: 3.79*

Results for Cc1ccc(C(=O)CSc2n[nH]c(-c3ccncc3)n2)cc1C ?
Dicer inh: 0.58

Results for Cc1nc(/N=C/N(C)C)c(Br)cc1Br ?
Dicer inh: -0.14

What do the screens show for `CC(C)(C)OC(=O)CC(NC(=O)OCc1ccccc1)C(N)=O` (stereo not drawn)?
Dicer inh: -0.41

Results for O=[N+]([O-])c1ccc(Oc2ccc(Cl)cc2Cl)cc1C(F)(F)F ?
Dicer inh: 0.22

How did O=S(=O)(c1ccccc1)n1ccc(-c2cnc3cc(Cl)c(Cl)cc3n2)c1 do in these assays?
Dicer inh: 0.74

How did CC(=O)Nc1scc(C)c1-c1nc2ccccc2s1 do in these assays?
Dicer inh: -0.01

How did O=C(Cn1cc(C(=O)C2CCCCC2)c2ccccc21)NCc1cccs1 do in these assays?
Dicer inh: -1.08

What do the screens show for `Cc1cc(NC(=S)NC(C)(C)C)ccc1Br`?
Dicer inh: -0.67

What do the screens show for `Cc1ccc(N2C(=O)C(c3ccccc3)C(N3CCOCC3)C2=O)cc1` (stereo not drawn)?
Dicer inh: 3.11*

Results for O=C(O)c1ccc(N2C(=O)CC(N3CCOCC3)C2=O)cc1 (stereo not drawn) ?
Dicer inh: -1.67

How did CCc1ccc(CN2CCN(S(C)(=O)=O)CC2)cc1 do in these assays?
Dicer inh: 3.66*

What do the screens show for `Cc1cc(C)n(-c2ccc(SCC(=O)Nc3ccc(Cl)cc3)nn2)n1`?
Dicer inh: -0.17

What do the screens show for `O=C(CSc1nc2ccccc2[nH]1)Nc1ncc(Br)s1`?
Dicer inh: -2.36

What do the screens show for `Cn1c(=O)c(C(=O)NCc2ccccn2)c(O)c2ccccc21`?
Dicer inh: 10.2*

What do the screens show for `CC(C)(C)OC(=O)NCCNC(=O)Nc1ccccc1C(F)(F)F`?
Dicer inh: -0.78

What do the screens show for `CCn1c2ccccc2c2nnc(SCC(=O)Nc3cc(C)ccn3)nc21`?
Dicer inh: 0.77

How did CCCOC(=O)C1=C(C)NC2=C(C(=O)CC(C)(C)C2)C1c1cccnc1 (stereo not drawn) do in these assays?
Dicer inh: 0.87

What do the screens show for `Cc1ccc(CN2C(=O)C(O)(c3c(C)[nH]c4ccccc34)c3ccccc32)cc1` (stereo not drawn)?
Dicer inh: 1.36

How did CC1(C)CC(=O)C(Sc2ccc([N+](=O)[O-])cc2)=C(OC(=O)c2ccc(F)cc2)C1 do in these assays?
Dicer inh: 1.21

How did N#Cc1c(SCc2ccccc2)nc2c(c1-c1cccs1)CCCC2 do in these assays?
Dicer inh: -0.61

Results for Oc1ccc(-n2nnnc2SCc2cc(F)cc(F)c2)cc1 ?
Dicer inh: 0.61

How did COc1ccc(C2SCCN2S(=O)(=O)c2cccc(C)c2)cc1 (stereo not drawn) do in these assays?
Dicer inh: 6.16*

What do the screens show for `Cc1cc(C)nc(N2N=C(CSc3ccc(Cl)cc3)CC2=O)n1`?
Dicer inh: -0.85

How did Cc1c(Cc2ccc(Cl)cc2)c(NCCCn2ccnc2)n2c(nc3ccccc32)c1C#N do in these assays?
Dicer inh: 4.36*

What do the screens show for `CCc1nn2c(=O)c(NC(=O)c3ccc(F)cc3)cnc2s1`?
Dicer inh: -0.28

Results for COc1ccc(OC)c(C2SCCN2S(=O)(=O)c2ccc(F)cc2)c1 (stereo not drawn) ?
Dicer inh: -0.82

How did CCc1ccc(-c2ccc(C(=O)Nc3nnc(C(C)(C)C)s3)cc2)cc1 do in these assays?
Dicer inh: 0.3

Results for O=c1nc(/C=C/c2cn(Cc3ccccc3Cl)c3ccccc23)cc(C(F)(F)F)[nH]1 ?
Dicer inh: 0.24

How did Cc1ccccc1NC(=O)/C=C/C(=O)O do in these assays?
Dicer inh: -0.63

Results for COC(=O)c1sccc1NC(=O)c1cc(S(=O)(=O)N(C)C)oc1C ?
Dicer inh: 0.18

How did CCOC(=O)Nc1nc2ccc(OC)cc2s1 do in these assays?
Dicer inh: 5.73

How did CCOc1nc(N)nc(N)c1S(=O)(=O)c1ccc(Cl)cc1 do in these assays?
Dicer inh: -1.41
